# Assay results reported in PubChem BioAssay (Tox21).
# Results filed as inconclusive are left out. A number with no mark means an inactive call. Calls of active or inactive are those of the source. Calls come from the whole dose curve; as a rule, active = well fitted cell-killing curve with a large enough effect in the repeat runs; inconclusive = weak or mixed curves, or effect the other way; inactive = flat fitted curve, though single readings scatter.
# Experiment: qHTS assay to identify small molecule agonists of the TGF-beta/Smad signaling pathway - cell viability counter screen (AID 1346829); note: top concentration of the series differs between compounds; nearly all actives have a fitted effect of over 45% in size
# Settings: SBE-bla HEK293T viability, CellTiter-Glo luminescence, 5 h; series mostly up to 76.8 µM
# Excerpt: National Center for Advancing Translational Sciences [NCATS]
# NIH Chemical Genomics Center [NCGC]
# U.S. Environmental Protection Agency [EPA]
# National Institutes of Environmental Health Sciences [NIEHS]
# National Toxicology Program [NTP]
# U.S. Food and Drug Administration [FDA]
# Transforming growth factor beta (TGF-beta) superfamily consists of a large number of structurally related dimeric proteins that act as hormones or local mediators in regulating a wide range of biological functions. This superfamily includes TGF-betas themselves, the bone morphogenetic proteins (BMPs) and the activins. These ligands induce oligomerization of serine/threonine receptor kinases and phosphorylate the cytoplasmic signaling molecules of Smad protein family. CellSensor SBE-bla HEK 293T cell line (Life Technologies, Carlsbad, CA), responsive to TGF-beta was used to screen Tox21 10K compound library for identification of agonists/antagonists of the Smad signaling pathway. This cell line contains a beta-lactamase reporter gene under control of the Smad binding element (SBE) stably integrated into HEK 293T cells. Also cytotoxicity of the compounds was tested in parallel by measuring the cell viability using CellTiter-Glo assay system in the same wells.
# Tox21 Assay Protocol Summary:
# SBE-bla HEK 293T cells were dispensed at 4,000/well in 6 uL of assay medium into black wall/clear-bottom 1536-well plates using a Multidrop Combi (ThermoFisher Scientific, Waltham, MA) dispenser. After the assay plates were incubated at 37 C and 5% CO2 for an overnight, 23 nL of compounds dissolved in DMSO, positive controls or DMSO only was transferred to the assay plate by a Pintool station (Kalypsys, San Diego, CA). The assay plates were incubated at 37 C and 5% CO2 for 5 hr. One uL of LiveBLAzer B/G FRET substrate (Life Technologies) was added using a Flying Reagent Dispenser (FRD, Aurora Discovery, San Diego, CA) and the plates were incubated at room temperature for 2 hr. Fluorescence intensity (405 nm excitation, 460 nm and 530 nm emissions) was measured using an Envision plate reader (PerkinElmer, Shelton, CT). For cytotoxicity read, 4 uL of CellTiter-Glo reagent (Promega Corporation, Madison, WI) was added to each well of the assay plates using FRD. After 30min incubation at room temperature, the luminescence intensity was measured using ViewLux plate reader (PerkinElmer).
# % is set by controls: 0 for no effect and ±100 for the full control effect.
Compound,outcome,"activity change, negative = cytotoxicity"
CCCc1c(OCCCOc2ccc(OCC(=O)O)cc2)ccc(C(C)=O)c1O,inactive,–
CCOCCn1c(C2CCN(CCc3ccc(C(C)(C)C(=O)O)cc3)CC2)nc2ccccc21,inactive,–
CCCCCCOC(=O)CCCCCCCC(=O)OCCCCCC,inactive,–
O=S(=O)(c1ccccc1)c1ccc(Cl)cc1,inactive,–
Cc1c(C(=O)NN2CCCCC2)nn(-c2ccc(Cl)cc2Cl)c1-c1ccc(Cl)cc1,inactive,–
CC1=NN(c2ccc(C(=O)O)cc2)C(=O)C1,inactive,–
COc1cc2c(N3CCN(C(=O)Nc4ccc(OC(C)C)cc4)CC3)ncnc2cc1OCCCN1CCCCC1,inactive,–
CC(=O)N(c1onc(C)c1C)S(=O)(=O)c1ccc(N)cc1,inactive,–
COC(=O)c1cc(S(N)(=O)=O)ccc1OC,inactive,–
CC(C)CCCCCCOC(=O)CCCCC(=O)OCCCCCCC(C)C,inactive,–
CC(=O)CC(c1ccc([N+](=O)[O-])cc1)c1c(O)c2ccccc2oc1=O (stereo not given),inactive,–
CCN(CC)CCNC(=O)c1ccc(NC(C)=O)cc1,inactive,–
CCCCN(CCCC)CCCOC(=O)c1ccc(N)cc1,inactive,–
NC(=O)Cn1c(=O)cc(CCN2CCN(c3nccc4sccc34)CC2)c2ccc(F)cc21,inactive,–
CC[C@H](NC(=O)c1cc(F)ccc1NS(=O)(=O)c1cccc2cccnc12)c1ccccc1,inactive,–
CO[C@H]1O[C@H](CO)[C@@H](O)[C@H](O)[C@H]1O,inactive,–
C/C=C/C=C/CCCCCCCO,inactive,–
Oc1cc(O)c(Cl)cc1Cl,inactive,–
CCOC(=O)/C=C/C(=O)O,inactive,–
C=CC(C)(C)CC(=O)OC,inactive,–

Compound,outcome,"activity change, negative = cytotoxicity"
Cc1ccccc1N1C(=O)c2cc(S(N)(=O)=O)c(Cl)cc2NC1C (stereo not given),inactive,–
CCC(C(=O)OCCN(CC)CC)c1ccccc1 (stereo not given),inactive,–
CC(C)(O)c1ccccc1CC[C@@H](SCC1(CC(=O)O)CC1)c1cccc(/C=C/c2ccc3ccc(Cl)cc3n2)c1,inactive,–
C[Si]1(C)O[Si](C)(C)O[Si](C)(C)O1,inactive,–
Cc1nccn1-c1ccc(Sc2cccc(C3(C(N)=O)CCOCC3)c2)cc1,inactive,–
Nc1ccc(S(=O)(=O)O)c(N)c1,inactive,–
CCCCCCCCCCCCCCC[C@H](O)[C@@H](N)CO,inactive,–
CCc1c2c(nc3ccc(OC(=O)N4CCC(N5CCCCC5)CC4)cc13)-c1cc3c(c(=O)n1C2)COC(=O)[C@]3(O)CC,inactive,–
CCC(C)(C)C1CCC(O)CC1 (stereo not given),inactive,–
CC1(C)C(=O)N(Br)C(=O)N1Cl,inactive,–
CCCC(=O)O[C@]1(C(=O)COC(=O)CC)CC[C@H]2[C@@H]3CCC4=CC(=O)CC[C@]4(C)[C@H]3[C@@H](O)C[C@@]21C,–,-0.518% [at 15.8 µM]
C[C@@H]1C[C@H]2[C@@H]3CCC4=CC(=O)C=C[C@]4(C)[C@@]3(F)[C@@H](O)C[C@]2(C)[C@@]1(O)C(=O)CO,inactive,–
C=CC(C)(O)CCCC(C)CCCC(C)CCCC(C)C (stereo not given),inactive,–
CC(=O)Nc1ccccc1C,inactive,–
O=C(c1ccc(O)cc1)c1ccc(Cl)cc1,inactive,–
CC(C)CCCC(=O)O,inactive,–
Cc1cc(OI)c(C(C)C)cc1-c1cc(C(C)C)c(OI)cc1C,inactive,–
CCCOc1ccc(S(=O)(=O)N2CCN(CC)CC2)cc1-c1nc2c(CC)n(Cc3ccccn3)nc2c(=O)[nH]1,inactive,–
O=C(C(=O)c1ccccc1)c1ccccc1,inactive,–
O=C(O)c1ccccc1NCCc1ccccc1,inactive,–
